{"source": "PubChem BioAssay AID602143", "about": "(Vanderbilt Specialized Chemistry Center, 2011)", "note": "Where “and” joins values, the source holds several entries; their conditions need not be identical. Equal entries are not always repeated. Calls of active or inactive are those of the source. Rule as the data show it: active = remaining activity below about 50%; inactive = the rest.", "data": [{"target": "Phospholipase D2 (Homo sapiens) (UniProt O14939)", "assay": "PLD2 inhibitors in cells, cell-based, HEK293, single concentration (AID 602143);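 also: tested at 200 nM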", "details": "HEK293 cellular PLD2 activity, percent of control; active compounds read low", "values": [{"smiles": "C[C@@H](CN1CCC2(CC1)C(=O)NCN2c1ccc(F)c(F)c1)NC(=O)c1cc2cc(F)ccc2[nH]1", "remaining activity": "4.81% (active)"}, {"smiles": "CN(CCN1CCC2(CC1)C(=O)NCN2c1ccccc1)C(=O)c1ccc2ccccc2c1", "remaining activity": "95.2% (inactive)"}, {"smiles": "O=C(c1cnc2ccccc2c1)N1CC(N2CCC(n3c(=O)[nH]c4cc(Br)ccc43)CC2)C1", "remaining activity": "99.7% (inactive)"}, {"smiles": "O=C(Cc1ccccc1Br)NCCN1CCC2(CC1)C(=O)NCN2c1cccc(F)c1", "remaining activity": "117% (inactive)"}, {"smiles": "O=C(NCCN1CCC2(CC1)C(=O)NCN2c1ccccc1)c1ccc(F)cc1O", "remaining activity": "82.6% (inactive)"}, {"smiles": "O=C(NCCN1CCC2(CC1)C(=O)NCN2c1ccccc1)c1cccnn1", "remaining activity": "88.2% (inactive)"}, {"smiles": "O=C(NCCN1CCC2(CC1)C(=O)NCN2c1cccc(Br)c1)c1ccc2ccccc2c1", "remaining activity": "47.8% (active)"}, {"smiles": "O=C(NCCN1CCC2(CC1)C(=O)NCN2c1cccc(F)c1)c1ccc2c(c1)C(=O)OC2=O", "remaining activity": "66.5% (inactive)"}, {"smiles": "O=C(NCCN1CCC2(CC1)C(=O)NCN2c1ccc(Cl)cc1)c1ccc2ccccc2c1", "remaining activity": "54.4% (inactive)"}, {"smiles": "O=C(NCCN1CCC2(CC1)C(=O)NCN2c1cccc(F)c1)C(c1ccccc1)c1ccccc1", "remaining activity": "92.3% (inactive)"}, {"smiles": "O=C1c2ccccc2C(=O)N1CCN1CCC2(CC1)C(=O)NCN2c1ccccc1", "remaining activity": "86.5% (inactive)"}, {"smiles": "O=C(NCCN1CCC2(CC1)C(=O)NCN2c1cccc(F)c1)c1c(F)cccc1F", "remaining activity": "88% (inactive)"}, {"smiles": "O=C(c1cnc2ccccc2c1)N1CC(N2CCC(n3c(=O)[nH]c4ccccc43)CC2)C1", "remaining activity": "77.3% (inactive)"}, {"smiles": "O=C(c1cccc(F)c1)N(CCN1CCC2(CC1)C(=O)NCN2c1cccc(F)c1)C(=O)c1cccc(F)c1", "remaining activity": "71.6% (inactive)"}, {"smiles": "O=C(NCCN1CCC2(CC1)C(=O)NCN2c1ccc(F)c(F)c1)c1cc2cc(F)ccc2[nH]1", "remaining activity": "10.4% (active)"}, {"smiles": "Cc1cccc(C(=O)N[C@@H](C)CN2CCC3(CC2)C(=O)NCN3c2ccccc2)c1", "remaining activity": "83.2% (inactive)"}, {"smiles": "O=C(NCCN1CCC2(CC1)C(=O)NCN2c1ccccc1)C1(c2ccccc2)CCC1", "remaining activity": "87.6% (inactive)"}, {"smiles": "CC(C)[C@@H](CN1CCC2(CC1)C(=O)NCN2c1ccccc1)NC(=O)c1cc2cc(F)ccc2[nH]1", "remaining activity": "57.1% (inactive)"}, {"smiles": "O=C(NCCN1CCC2(CC1)C(=O)NCN2c1ccccc1)c1cc(Br)c(Br)o1", "remaining activity": "77.1% (inactive)"}, {"smiles": "O=C(NCCN1CCC2(CC1)C(=O)NCN2c1ccc(Cl)cc1)c1cnc2ccccc2c1", "remaining activity": "29.7% (active)"}, {"smiles": "O=C(c1ccc(F)c(F)c1)N1CCCC1CN1CCC(n2c(=O)[nH]c3ccccc32)CC1", "note": "(stereo unspecified)", "remaining activity": "124% (inactive) and 114% (inactive)"}, {"smiles": "O=C(NCCN1CCC2(CC1)C(=O)NCN2c1ccc(Cl)cc1)c1ccc(F)cc1", "remaining activity": "58.4% (inactive)"}, {"smiles": "CC(C)(C)C(=O)NCCN1CCC2(CC1)C(=O)NCN2c1cccc(F)c1", "remaining activity": "74.9% (inactive)"}, {"smiles": "O=C(CCN1CCC2(CC1)C(=O)NCN2c1ccccc1)Nc1ccc(F)c(F)c1", "remaining activity": "147% (inactive)"}, {"smiles": "O=C(NCCN1CCC2(CC1)C(=O)NCN2c1ccccc1)c1ccc2c(c1)OCO2", "remaining activity": "90% (inactive)"}, {"smiles": "O=C(Cc1cccs1)NCCN1CCC2(CC1)C(=O)NCN2c1cccc(F)c1", "remaining activity": "77.8% (inactive)"}, {"smiles": "C[C@@H](CN1CCC2(CC1)C(=O)NCN2c1ccccc1)NC(=O)c1ccc(F)c(F)c1", "remaining activity": "54.7% (inactive)"}, {"smiles": "COc1cc(C(=O)NCCN2CCC3(CC2)C(=O)NCN3c2ccccc2)ccc1N", "remaining activity": "38.8% (active)"}, {"smiles": "NC1(CN2CCC3(CC2)C(=O)NCN3c2ccccc2)CCCC1", "note": "(tested in a mixture with another compound)", "remaining activity": "74.2% (inactive)"}, {"smiles": "O=C(NCCN1CCC2(CC1)C(=O)NCN2c1cccc(F)c1)c1cc2cc(F)ccc2[nH]1", "remaining activity": "0.401% (active)"}, {"smiles": "O=C(NCCN1CCC2(CC1)C(=O)NCN2c1cccc(Cl)c1)c1cnc2ccccc2c1", "remaining activity": "45.2% (active)"}, {"smiles": "O=C(NCCCN1CCC2(CC1)C(=O)NCN2c1ccccc1)c1ccc2ccccc2c1", "remaining activity": "98% (inactive)"}, {"smiles": "O=C(NCCN1CCC2(CC1)C(=O)NCN2c1ccc(Br)cc1)c1cc2cc(F)ccc2[nH]1", "remaining activity": "23.7% (active)"}, {"smiles": "O=C(NCCN1CCC2(CC1)C(=O)NCN2c1ccccc1)c1cscn1", "remaining activity": "76.2% (inactive)"}, {"smiles": "O=C(C1CC1c1ccccc1)N1CC(N2CCC3(CC2)C(=O)NCN3c2ccccc2)C1", "note": "(stereo unspecified)", "remaining activity": "82.9% (inactive)"}, {"smiles": "O=C(NCCN1CCC2(CC1)C(=O)NCN2c1cccc(Cl)c1)c1ccc2ccccc2c1", "remaining activity": "72% (inactive)"}]}]}
